For some of these results: Potency and affinity values are given separately. Calls of active or inactive are those of the source. Unless noted, the rule behind the calls is not given here.
Key:
[1] = antimalarial activity against Dd2 strain (AID 2302;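 active = growth inhibition above 50% at the single 2 µM test dose, taken to imply half-maximal potency below 2 µM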;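 note: 0% = DMSO untreated growth and 100% = chloroquine plus artemisinin killed control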); details: P. falciparum Dd2 in RBCs, LDH growth readout, 72 h; at 2 µM; hits give high values
[2] = HepG2 cytotoxicity, primary screen, cytotoxicity control for P. falciparum antimalarial project, cell-based, ATP luminescence (AID 2303;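 active = inhibition above 50%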;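 note: 0% = DMSO wells and 100% = digitonin-killed cells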); details: HepG2 viability, 24-48 h, at 10 µM, hits give high values
[3] = target: L-lactate dehydrogenase (Plasmodium falciparum (isolate CDC / Honduras)) (UniProt Q27743); experiment: PfLDH activity inhibition – cell lysate, 3D7 strain, counter-screen for P. falciparum growth inhibition project (AID 2304);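 note: 0% = vehicle and 100% = reference inhibitor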; details: P. falciparum 3D7 crude extract, LDH APAD/NBT absorbance; at 2 µM; hits give high values
Chain of L-lactate dehydrogenase (Plasmodium falciparum (isolate CDC / Honduras)) (Q27743 whole entry, looked up): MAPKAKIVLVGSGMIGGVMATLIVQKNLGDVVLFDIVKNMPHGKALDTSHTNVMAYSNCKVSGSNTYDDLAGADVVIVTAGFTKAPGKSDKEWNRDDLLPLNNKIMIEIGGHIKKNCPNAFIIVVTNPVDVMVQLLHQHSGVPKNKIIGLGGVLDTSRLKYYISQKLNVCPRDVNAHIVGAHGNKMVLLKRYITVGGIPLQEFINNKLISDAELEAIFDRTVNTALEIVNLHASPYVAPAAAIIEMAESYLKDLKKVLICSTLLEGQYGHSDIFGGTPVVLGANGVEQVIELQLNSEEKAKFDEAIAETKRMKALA

[4] = inhibition of 3D7 malaria parasite growth – strain 3D7 (AID 2306);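 note: 0% = DMSO wells and 100% = chloroquine plus artemisinin control wells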; details: P. falciparum 3D7 erythrocytic growth, LDH absorbance, 72 h; at 2 µM; hits give high values
[5] = target: Calcium-dependent protein kinase 1 (Plasmodium falciparum (isolate 3D7)) (UniProt P62344); experiment: PfCDPK1 kinase inhibitors, biochemical, TCAMS library (AID 1159585; cut-off not given, nearly all actives have IC50 up to about 0.98 µM;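 note: inhibitors leave more ATP so luminescence rises with inhibition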); details: recombinant PfCDPK1, Kinase-Glo ATP depletion luminescence
Chain of Calcium-dependent protein kinase 1 (Plasmodium falciparum (isolate 3D7)) (P62344 whole entry, looked up): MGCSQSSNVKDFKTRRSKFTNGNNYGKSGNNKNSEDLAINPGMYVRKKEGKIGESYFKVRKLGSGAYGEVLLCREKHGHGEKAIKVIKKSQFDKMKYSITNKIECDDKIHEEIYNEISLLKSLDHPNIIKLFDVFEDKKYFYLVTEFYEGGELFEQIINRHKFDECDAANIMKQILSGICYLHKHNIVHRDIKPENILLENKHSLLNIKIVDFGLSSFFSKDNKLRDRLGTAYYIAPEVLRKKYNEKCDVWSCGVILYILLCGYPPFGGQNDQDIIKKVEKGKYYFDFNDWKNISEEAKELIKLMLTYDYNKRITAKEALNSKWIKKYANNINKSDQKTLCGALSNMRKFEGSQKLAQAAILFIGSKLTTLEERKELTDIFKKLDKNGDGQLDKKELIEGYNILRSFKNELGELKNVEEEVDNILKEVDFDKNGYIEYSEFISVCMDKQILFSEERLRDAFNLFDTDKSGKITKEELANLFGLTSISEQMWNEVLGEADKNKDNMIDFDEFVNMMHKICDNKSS

[6] = target: Plasmodium falciparum protein kinase 6 (PK6, PF3D7_1337100) (UniProt Q8IDW1); experiment: PfPK6 kinase inhibitors, biochemical, TCAMS library (AID 1159586); details: recombinant PfPK6, Kinase-Glo ATP depletion luminescence
Chain of Plasmodium falciparum protein kinase 6 (PK6, PF3D7_1337100) (Q8IDW1 1-305): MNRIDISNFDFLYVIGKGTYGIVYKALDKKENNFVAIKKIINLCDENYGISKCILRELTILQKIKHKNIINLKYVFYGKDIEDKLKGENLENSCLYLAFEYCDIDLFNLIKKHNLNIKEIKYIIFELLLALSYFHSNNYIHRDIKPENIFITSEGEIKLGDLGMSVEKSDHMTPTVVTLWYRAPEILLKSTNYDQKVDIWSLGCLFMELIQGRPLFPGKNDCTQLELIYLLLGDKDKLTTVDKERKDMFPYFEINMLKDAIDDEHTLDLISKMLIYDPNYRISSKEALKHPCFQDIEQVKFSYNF

[7] = target: Protein kinase 7 (PK7), Plasmodium falciparum 3D7 (PF3D7_0213400) (UniProt Q7YTF7); experiment: inhibition of Plasmodium PK7 catalytic activity – biochemical, TCAMS antimalarial set, Kinase-Glo luminescence (AID 1159587); details: recombinant PfPK7, Kinase-Glo ATP depletion luminescence
Chain of Protein kinase 7 (PK7), Plasmodium falciparum 3D7 (PF3D7_0213400) (Q7YTF7 1-343): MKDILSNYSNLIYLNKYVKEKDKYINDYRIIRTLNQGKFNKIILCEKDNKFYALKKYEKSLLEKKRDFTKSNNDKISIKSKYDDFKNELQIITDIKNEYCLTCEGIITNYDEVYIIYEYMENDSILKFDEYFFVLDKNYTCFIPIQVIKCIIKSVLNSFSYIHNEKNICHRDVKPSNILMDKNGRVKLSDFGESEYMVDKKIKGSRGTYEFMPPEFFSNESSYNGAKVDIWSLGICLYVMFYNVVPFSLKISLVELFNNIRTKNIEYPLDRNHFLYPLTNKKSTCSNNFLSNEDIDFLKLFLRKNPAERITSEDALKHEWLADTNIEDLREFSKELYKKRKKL

[8] = target: Calcium-dependent protein kinase 4 (Plasmodium falciparum (isolate 3D7)) (UniProt Q8IBS5); experiment: PfCDPK4 kinase inhibitors, biochemical, TCAMS library (AID 1159588; cut-off not given, nearly all actives have IC50 up to about 0.91 µM); details: recombinant PfCDPK4, Kinase-Glo ATP depletion luminescence
Chain of Calcium-dependent protein kinase 4 (Plasmodium falciparum (isolate 3D7)) (Q8IBS5 whole entry, looked up): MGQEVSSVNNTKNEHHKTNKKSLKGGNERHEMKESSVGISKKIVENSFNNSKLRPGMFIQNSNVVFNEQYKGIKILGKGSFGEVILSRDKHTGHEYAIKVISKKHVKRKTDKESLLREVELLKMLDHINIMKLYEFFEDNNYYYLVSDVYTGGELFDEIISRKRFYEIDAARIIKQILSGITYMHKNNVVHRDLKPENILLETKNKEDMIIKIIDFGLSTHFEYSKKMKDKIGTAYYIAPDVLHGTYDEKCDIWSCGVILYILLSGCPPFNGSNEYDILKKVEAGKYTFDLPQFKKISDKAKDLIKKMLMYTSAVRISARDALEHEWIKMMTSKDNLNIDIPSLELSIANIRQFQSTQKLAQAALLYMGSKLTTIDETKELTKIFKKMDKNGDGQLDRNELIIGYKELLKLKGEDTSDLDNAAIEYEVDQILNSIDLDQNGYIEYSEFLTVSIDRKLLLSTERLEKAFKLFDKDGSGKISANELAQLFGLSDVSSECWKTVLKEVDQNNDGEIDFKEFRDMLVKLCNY

N#Cc1cccc(C(=O)Nc2ccc(-c3nc4ccccc4[nH]3)cc2)c1
inactive: growth inhibition [1] 38% | inhibition [2] 33% | inhibition [3] -2% | outcome [5] | outcome [6] | outcome [7] | outcome [8]
active: growth inhibition [4] 91%

COc1cc(C2NCC3(CCOCC3)c3cc4c(cc32)OCCO4)cc(OC)c1OC (stereo not given)
active: growth inhibition [4] 95%
inactive: growth inhibition [1] 2% | inhibition [2] 24% | inhibition [3] -5% | outcome [5] | outcome [6] | outcome [7] | outcome [8]

Cc1cc(Nc2ccc(C)c(Cl)c2)n2nc(C(F)(F)F)nc2n1
active: growth inhibition [1] 97% | growth inhibition [4] 98%
inactive: inhibition [2] 2% | inhibition [3] 2% | outcome [5] | outcome [6] | outcome [7] | outcome [8]

COc1c(C2CCN(CCN3CCC(NC(=O)c4ccc(-c5ccc(C(F)(F)F)cc5)cc4)CC3)CC2)ccc2c1CCCC2
active: growth inhibition [4] 82%
inactive: growth inhibition [1] 35% | inhibition [2] 42% | inhibition [3] 0% | outcome [5] | outcome [6] | outcome [7] | outcome [8]

Cc1cc(-c2ccc(CNC3CCN(C)CC3)cc2)ccc1S(=O)(=O)NCc1ccccc1
inactive: inhibition [3] 5% | outcome [5] | outcome [6] | outcome [7] | outcome [8]
active: growth inhibition [1] 97% | inhibition [2] 52% | growth inhibition [4] 100%

Cc1ccnc2nc(C(=O)Nc3cc(C(F)(F)F)ccc3N3CCCCC3)nn12
active: growth inhibition [1] 94% | growth inhibition [4] 96%
inactive: inhibition [2] 7% | inhibition [3] -5% | outcome [5] | outcome [6] | outcome [7] | outcome [8]

CC1=C(C(=O)OCCOCc2ccccc2)C(c2ccccc2C(F)(F)F)C(C(=O)OCCOCc2ccccc2)=C(C)N1
inactive: inhibition [2] -7% | inhibition [3] 3% | outcome [5] | outcome [6] | outcome [7] | outcome [8]
active: growth inhibition [1] 87% | growth inhibition [4] 89%

COc1ccc(CC(=O)Nc2ccc(-c3cccc(-c4nc5c(C)cccc5[nH]4)c3)cc2)cc1O
active: growth inhibition [4] 96%
inactive: growth inhibition [1] 30% | inhibition [2] 6% | inhibition [3] 4% | outcome [5] | outcome [6] | outcome [7] | outcome [8]

CCOc1ccc(C(=O)N2CCOC(CCN3CCC(c4ccccc4)CC3)(c3ccc(Cl)c(Cl)c3)C2)cc1 (stereo not given)
active: growth inhibition [1] 71% | growth inhibition [4] 88%
inactive: inhibition [2] 14% | inhibition [3] 8% | outcome [5] | outcome [6] | outcome [7] | outcome [8]

Cc1ccc(Cn2c(N3CCC(C(=O)NCc4cccs4)CC3)nc3ccccc32)cc1
inactive: inhibition [2] -4% | inhibition [3] -1% | outcome [5] | outcome [6] | outcome [7] | outcome [8]
active: growth inhibition [1] 71% | growth inhibition [4] 99%

Cc1ccc(-c2cc3nc4c(c(NCCCn5ccnc5)n3n2)CCC4)cc1
inactive: growth inhibition [1] 21% | inhibition [2] 22% | inhibition [3] -2% | outcome [5] | outcome [6] | outcome [7] | outcome [8]
active: growth inhibition [4] 94%

Cc1c(CNCCCNc2cc(=O)c3ccccc3[nH]2)sc(C(F)=C(F)F)c1Br
active: growth inhibition [4] 94%
inactive: growth inhibition [1] 18% | inhibition [2] 7% | inhibition [3] -2% | outcome [5] | outcome [6] | outcome [7] | outcome [8]

Cc1cccc(-c2nc3[nH]c(=O)cc(NC(=O)C(C)C)n3n2)c1
inactive: inhibition [2] -12% | inhibition [3] 0% | outcome [5] | outcome [6] | outcome [7] | outcome [8]
active: growth inhibition [1] 93% | growth inhibition [4] 96%

COc1cc(NC(=O)N2CCOC(CCN3CCC4(CCc5ccccc54)CC3)(c3ccc(Cl)c(Cl)c3)C2)cc(OC)c1 (stereo not given)
inactive: inhibition [2] 29% | inhibition [3] 3% | outcome [5] | outcome [6] | outcome [7] | outcome [8]
active: growth inhibition [1] 50% | growth inhibition [4] 87%

Cc1cc(Nc2ccc3ccccc3c2)n2ncnc2n1
inactive: inhibition [2] 11% | inhibition [3] -2% | outcome [5] | outcome [6] | outcome [7] | outcome [8]
active: growth inhibition [1] 95% | growth inhibition [4] 96%

O=C(Nc1cccc(F)c1)N[C@H]1CCN(CCCCCNC(=O)[C@@H]2C[C@H]2c2ccc(Cl)c(Cl)c2)C1
inactive: growth inhibition [1] 1% | inhibition [2] 41% | inhibition [3] -1% | outcome [5] | outcome [6] | outcome [7] | outcome [8]
active: growth inhibition [4] 90%

CC(C)c1ccc(CN2CCC(NC(=O)c3ccc(-c4cccc(F)c4)s3)CC2)cc1
active: growth inhibition [4] 83%
inactive: growth inhibition [1] 12% | inhibition [2] 47% | inhibition [3] 3% | outcome [5] | outcome [6] | outcome [7] | outcome [8]

NC(=O)c1cccc(Nc2nccc(Nc3ccc(Oc4c(Cl)cccc4Cl)c(Cl)c3)n2)c1
active: growth inhibition [4] 93%
inactive: growth inhibition [1] 17% | inhibition [2] 2% | inhibition [3] 5% | outcome [5] | outcome [6] | outcome [7] | outcome [8]

O=C(/C=C/c1ccc(Cl)c(Cl)c1)NCCCCCN1CCC(NC(=O)NC2CCCCCC2)CC1
active: growth inhibition [4] 99%
inactive: growth inhibition [1] 41% | inhibition [2] 15% | inhibition [3] -3% | outcome [5] | outcome [6] | outcome [7] | outcome [8]

Clc1ccc(-n2cnc3c(Nc4ccc(Oc5ccccc5)cc4)ncnc32)cc1Cl
active: growth inhibition [1] 65% | growth inhibition [4] 99%
inactive: inhibition [2] 4% | inhibition [3] 0% | outcome [5] | outcome [6] | outcome [7] | outcome [8]

— PubChem BioAssay
